# Test results published in PubChem BioAssay (Tox21).
# Unmarked numbers belong to inactive results. Results filed as inconclusive are left out. A call without a number means that no potency is given here. Active and inactive are the calls of the source. Unless noted, calls follow the shape of the dose curve; as a rule, active = well fitted curve in the direction sought with a large enough effect in the repeat runs; inconclusive = weak or mixed curves; inactive = no such curve, though single readings can be large; an effect the other way counts as inactive or inconclusive.
# Experiments:
# [1] = qHTS assay for small molecule agonists of the p53 signaling pathway (AID 651631; calls by dose curve; also: nearly all actives have a fitted effect of over 15% in size; also: potency is read from the fitted curve at half-maximal effect); settings: HCT-116 p53RE-bla reporter, beta-lactamase FRET ratio, 16 h; series mostly up to 73.3 µM
# In short: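 p53RE-bla HCT-116 cells; compounds 16 h, 37 °C; LiveBLAzer B/G FRET substrate 2 h RT; fluorescence intensity read-out, qHTS format.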
# [2] = qHTS assay for small molecules that induce genotoxicity in human embryonic kidney cells expressing luciferase-tagged ATAD5 (AID 651632); settings: HEK293T ATAD5-luciferase induction, 16 h; series mostly up to 83.3 µM; also: nearly all actives have a fitted effect of over 15% in size; also: potency is read from the fitted curve at half-maximal effect
# In short: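 Increased luciferase signal from ATAD5-tagged reporter cells indicates DNA-damage-driven ATAD5 induction. HEK293T cells are treated for 16 hr at 37C before detection with Amplite.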
# [3] = qHTS assay for small molecule agonists of the p53 signaling pathway - cell viability (AID 651633; calls by dose curve; also: nearly all actives have a fitted effect of over 30% in size); settings: p53RE-bla HCT-116 viability, ATP luminescence, 16 h; series mostly up to 83.3 µM
# In short: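 p53RE-bla cells, seeded at 4,000 per well and rested 5 h at 37 C/5% CO2, received compounds in DMSO for 16 h at 37 C. CellTiter-Glo was then added, and luminescence was read after 30 min at room temperature to gauge cytotoxicity.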
# [4] = qHTS assay for small molecules that induce genotoxicity in human embryonic kidney cells expressing luciferase-tagged ATAD5 - cell viability (AID 651634; calls by dose curve; also: nearly all actives have a fitted effect of over 25% in size); settings: HEK293T ATAD5-luc cells viability, CellTiter-Fluor, 15.5 h; series mostly up to 83.3 µM
# In short: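 Cytotoxicity counterscreen in HEK293T cells bearing an ATAD5-luciferase reporter: live-cell protease activity measured by CellTiter-Fluor fluorescence after 15.5 hr compound exposure.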
# [5] = qHTS assay for small molecule disruptors of the mitochondrial membrane potential - cell viability (AID 720634; calls by dose curve;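 also: human HepG2 liver cancer cells; nearly all actives have a fitted effect of over 20% in size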); settings: HepG2 viability, ATP luminescence (CellTiter-Glo), 1 h; series mostly up to 83.2 µM
# In short: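 After overnight attachment at 37 C, HepG2 cells received compound or DMSO vehicle for 1 hr. Viability is then taken from ATP-driven luminescence following a 30 min room-temperature CellTiter-Glo step.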
# [6] = qHTS assay for small molecule disruptors of the mitochondrial membrane potential (AID 720635); settings: HepG2 mitochondrial membrane potential, Mito-MPS dye ratio; series mostly up to 83.2 µM
# In short: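 HepG2 cells (2,000/well) attached overnight at 37C, then took compound for 1 hr at 37C, 5% CO2. Mito-MPS dye was added for 30 min; fluorescence was read at 490/535 nm (monomers) and 540/590 nm (aggregates).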
# [7] = qHTS assay to test for compound auto fluorescence at 590 nm (red) in HepG2 cells (AID 720674); settings: HepG2 autofluorescence, red 540/590 nm, 1 h; series mostly up to 91.3 µM
# In short: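 Rose Bengal sodium served as the red fluorophore standard. HepG2 monolayers (overnight attachment, MEM with 10% FBS) were exposed to test compounds for 1 hr at 37 C and read at Ex 540/Em 590 nm.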
# [8] = qHTS assay to test for compound auto fluorescence at 535 nm (green) in HepG2 cells (AID 720675); settings: green autofluorescence 485/535 nm, 1 h; series mostly up to 91.3 µM
# [9] = qHTS assay to test for compound auto fluorescence at 460 nm (blue) in HEK293 cells (AID 720678); settings: blue autofluorescence 405/460 nm; series mostly up to 91.3 µM
# In short: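 HEK293 cells (2,000/well, medium with 10% dialyzed FBS) attached 4-5 hr, then exposed to compound overnight at 37C, 5% CO2. Blue fluorescence read at 405/460 nm, with triamterene as reference fluorophore.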
# [10] = qHTS assay to test for compound auto fluorescence at 590 nm (red) in HEK293 cells (AID 720679); settings: red autofluorescence 540/590 nm; series mostly up to 91.3 µM
# In short: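 HEK293 cells (2,000/well, 10% dialyzed FBS) attached 4-5 hr, then dosed with compound or DMSO and incubated overnight at 37C, 5% CO2. Red fluorescence read at 540/590 nm, Rose Bengal sodium as reference fluorophore.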
Compound,Potency [1],Potency [2],Potency [3],Potency [4],outcome [5],Potency [6],outcome [7],outcome [8],Potency [9],outcome [10],"fluorescence, relative to Rose Bengal [7]","fluorescence, % of fluorescein control [8]","fluorescence, % of triamterene [9]","fluorescence, % of fluorescent control [10]"
CC(C)N=C=NC(C)C,inactive,inactive,inactive,inactive,inactive,inactive,inactive,inactive,inactive,inactive,–,–,–,–
CCCCCCOC(=O)CCCCC,inactive,inactive,inactive,inactive,inactive,inactive,inactive,inactive,inactive,inactive,–,–,–,–
CC1=C2[C@@H]([C@H](C)CC[C@H]2/C=C(\C)C(=O)O)[C@H](O)C1,inactive,inactive,inactive,inactive,inactive,inactive,inactive,–,inactive,inactive,–,–,–,–
CCCC(=O)OC(=O)CCC,inactive,inactive,inactive,inactive,inactive,inactive,inactive,inactive,inactive,inactive,–,–,–,–
CCCCCCCC(=O)OCCCCCC,inactive,inactive,inactive,inactive,inactive,inactive,inactive,inactive,inactive,inactive,–,–,–,–
Cc1c[nH]c2ccccc12,inactive,inactive,inactive,inactive,inactive,inactive,inactive,inactive,inactive,inactive,–,–,–,–
CC(=O)OCCC1CCCCC1,inactive,inactive,inactive,inactive,inactive,inactive,inactive,inactive,inactive,inactive,–,–,–,–
CCN(CC)C(=O)N1CCN(C)CC1,inactive,inactive,inactive,inactive,inactive,inactive,–,–,–,–,0.12% [at 18.6 µM],-0.0715% [at 18.6 µM],-0.217% [at 18.6 µM],0.0039% [at 18.6 µM]
COC(CC(C)CCCC(C)(C)O)OC (centres undefined),inactive,inactive,inactive,inactive,inactive,inactive,inactive,inactive,inactive,inactive,–,–,–,–
COc1ccc(C2C(=O)c3ccccc3C2=O)cc1,inactive,inactive,inactive,inactive,inactive,inactive,inactive,inactive,inactive,inactive,–,–,–,–
CCCCCCC(O)CCCCCCCCCCC(=O)OC (centres undefined),inactive,inactive,inactive,inactive,inactive,inactive,inactive,inactive,inactive,inactive,–,–,–,–
C=CC(=O)O,inactive,inactive,inactive,inactive,inactive,inactive,inactive,–,inactive,inactive,–,–,–,–
CCCCCCC(CO)CCCC (centres undefined),inactive,inactive,inactive,inactive,inactive,–,inactive,inactive,inactive,–,–,–,–,–
Nc1ccn([C@H]2CS[C@@H](CO)O2)c(=O)n1,inactive,inactive,inactive,inactive,inactive,inactive,inactive,inactive,inactive,inactive,–,–,–,–
C=C(C)c1ccccc1,inactive,inactive,inactive,inactive,inactive,inactive,inactive,inactive,inactive,inactive,–,–,–,–
Cc1ccc(NC(=O)N(C)C)cc1NC(=O)N(C)C,inactive,inactive,inactive,inactive,inactive,inactive,inactive,inactive,inactive,inactive,–,–,–,–
O=C(O)c1cccc(Oc2ccccc2)c1,inactive,inactive,inactive,inactive,inactive,inactive,inactive,inactive,inactive,inactive,–,–,–,–
BrC(Br)C(Br)Br,inactive,inactive,inactive,inactive,inactive,inactive,inactive,inactive,inactive,inactive,–,–,–,–
CC(C)C(=O)OCCOc1ccccc1,inactive,inactive,inactive,inactive,inactive,inactive,inactive,inactive,inactive,inactive,–,–,–,–
CC(CO)(CO)C(=O)O,inactive,inactive,inactive,inactive,inactive,inactive,inactive,–,inactive,inactive,–,–,–,–
CC(C)CC(O)CC(C)C,inactive,inactive,inactive,inactive,inactive,–,inactive,inactive,inactive,–,–,–,–,–
COC(=O)CC(C(C)=O)C(=O)OC (centres undefined),inactive,inactive,inactive,inactive,inactive,inactive,inactive,–,inactive,inactive,–,–,–,–
COC(OC)OC,inactive,inactive,inactive,inactive,inactive,inactive,inactive,inactive,inactive,inactive,–,–,–,–
COc1ccc(-c2cc(C(F)F)nn2-c2ccc(S(N)(=O)=O)cc2)cc1F,inactive,inactive,inactive,inactive,inactive,–,inactive,–,inactive,inactive,–,–,–,–
Cc1ccc(Cl)cc1N,inactive,inactive,inactive,inactive,inactive,–,inactive,inactive,inactive,inactive,–,–,–,–
Cc1cccc2sc(N)nc12,inactive,inactive,inactive,inactive,inactive,–,inactive,inactive,inactive,inactive,–,–,–,–

Compound,Potency [1],Potency [2],Potency [3],Potency [4],outcome [5],Potency [6],outcome [7],outcome [8],Potency [9],outcome [10],"fluorescence, relative to Rose Bengal [7]","fluorescence, % of fluorescein control [8]","fluorescence, % of triamterene [9]","fluorescence, % of fluorescent control [10]"
C1=CCC2CC=CC2C1 (centres undefined),inactive,inactive,inactive,inactive,inactive,–,inactive,inactive,inactive,inactive,–,–,–,–
O=[N+]([O-])c1ccc2ncccc2c1,inactive,inactive,inactive,inactive,inactive,–,inactive,inactive,inactive,inactive,–,–,–,–
O=C(C(=O)c1ccco1)c1ccco1,inactive,inactive,inactive,inactive,inactive,–,inactive,inactive,inactive,inactive,–,–,–,–
O=C(O)CN1C(=O)c2cccc3cccc(c23)C1=O,inactive,inactive,inactive,inactive,inactive,–,inactive,inactive,inactive,inactive,–,–,–,–
C[C@H](CS)C(=O)N1CCC[C@H]1C(=O)O,inactive,inactive,inactive,inactive,inactive,–,inactive,–,inactive,inactive,–,–,–,–
CC(C)(C)NCC(O)COc1cccc2c1C[C@H](O)[C@H](O)C2 (some centres undefined),inactive,inactive,inactive,inactive,inactive,–,–,–,–,–,0.0921% [at 18.6 µM],0.0163% [at 18.6 µM],0.0252% [at 18.6 µM],-0.0478% [at 18.6 µM]
CCN(CC)CCOC(=O)C(c1ccccc1)c1ccccc1,inactive,inactive,inactive,inactive,inactive,–,inactive,inactive,inactive,inactive,–,–,–,–
CCOCCC(=O)OCC,inactive,inactive,inactive,inactive,inactive,–,inactive,inactive,inactive,inactive,–,–,–,–
CC(=O)OC(C)C[N+](C)(C)C (centres undefined),inactive,inactive,inactive,inactive,inactive,–,–,–,–,–,0.553% [at 18.6 µM],0.0253% [at 18.6 µM],-0.423% [at 18.6 µM],-0.334% [at 18.6 µM]
CC(C)COC(=O)COc1cc(Cl)c(Cl)cc1Cl,inactive,inactive,inactive,inactive,inactive,–,inactive,inactive,inactive,inactive,–,–,–,–
Cc1ccc(N(CCO)CCO)cc1,inactive,inactive,inactive,inactive,inactive,–,inactive,inactive,inactive,inactive,–,–,–,–
Nc1c(Cl)cc(Cl)cc1[N+](=O)[O-],inactive,inactive,inactive,inactive,inactive,–,inactive,inactive,inactive,inactive,–,–,–,–
O=C(NC(Cc1cc(=O)[nH]c2ccccc12)C(=O)O)c1ccc(Cl)cc1 (centres undefined),inactive,inactive,inactive,inactive,inactive,–,inactive,inactive,inactive,inactive,–,–,–,–
CCCCCCC(O)CCOC(C)=O (centres undefined),inactive,inactive,inactive,inactive,inactive,–,inactive,inactive,inactive,inactive,–,–,–,–
O=CNNC=O,inactive,inactive,inactive,inactive,inactive,–,inactive,inactive,inactive,inactive,–,–,–,–
CCNc1nc(N)nc(Cl)n1,inactive,inactive,inactive,inactive,inactive,–,inactive,inactive,inactive,inactive,–,–,–,–
NC(=O)CCCCC(N)=O,inactive,inactive,inactive,inactive,inactive,–,inactive,inactive,inactive,inactive,–,–,–,–
Nc1nc2ccc(OC(F)(F)F)cc2s1,7.5 µM (active),11.9 µM (active),inactive,inactive,inactive,–,inactive,inactive,inactive,inactive,–,–,–,–
CCC(C)(C)C(=O)O,inactive,inactive,inactive,inactive,inactive,–,inactive,–,inactive,inactive,–,–,–,–
CC(=O)Oc1cccc(O)c1,inactive,inactive,inactive,inactive,inactive,–,inactive,inactive,inactive,inactive,–,–,–,–
CNCc1ccc(NC(=O)c2c[nH]c3c2C(=O)CCC3)cc1,inactive,inactive,inactive,inactive,inactive,–,inactive,inactive,inactive,inactive,–,–,–,–
O=c1[nH][nH]c(=O)c2cc([N+](=O)[O-])ccc12,inactive,inactive,inactive,inactive,inactive,–,inactive,–,inactive,inactive,–,–,–,–
CC(=O)OCC(=O)[C@@]1(OC(C)=O)[C@@H](C)C[C@H]2[C@@H]3C[C@H](F)C4=CC(=O)C=C[C@]4(C)[C@@]3(F)[C@@H](O)C[C@@]21C,inactive,inactive,inactive,inactive,inactive,–,inactive,inactive,inactive,inactive,–,–,–,–
O=S(=O)(O)CO,inactive,inactive,inactive,inactive,inactive,–,inactive,–,inactive,inactive,–,–,–,–
NC(=O)c1ccccc1[N+](=O)[O-],inactive,inactive,inactive,inactive,inactive,–,inactive,inactive,inactive,inactive,–,–,–,–
